Screening results (PubChem BioAssay)
ADAM10 inh – human ADAM10 inhibitors, primary screen, biochemical, QFRET, HTS; Disintegrin and metalloproteinase domain-containing protein 10 (Homo sapiens), O14672; recombinant ADAM10, EDANS/DABCYL FRET peptide cleavage, 3 h; inhibition, % at 7 µM; 370,000 tested, 0.62% active; AID 720582, 2013;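 active = inhibition above a per-campaign cutoff equal to the mean of compounds falling between control-based bounds plus 3 SD, cut at about 20% in these data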
HGIII-sPLA2 inh – human group III sPLA2 inhibitors, primary screen, biochemical, QFRET, BODIPY PC-A2 liposome substrate. Group 3 secretory phospholipase A2 (Homo sapiens), Q9NZ20. QFRET BODIPY PC-A2 liposome hydrolysis, fluorescence. inhibition, % at 12.2 µM. 370,000 tested, 0.56% active. AID 743126, 2013;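 active = inhibition above mean plus 3 SD of compounds lying within the high and low control bounds, cut at about 19% in these data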
NR3A LBD binder – binders of NR3A ligand-binding domain, primary screen, biophysical, differential scanning fluorimetry, uHTS | 340,000 tested, 2.5% active | NR3A LBD differential scanning fluorimetry, Tm shift; 0% = protein alone, 100% = glycine-bound protein | Glutamate receptor ionotropic, NMDA 3A (GRIN3A) ligand-binding domain | Tm shift relative to glycine control, % at 25 µM | AID 1259313, 2017;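 active = melting temperature shift of at least 10% of the positive control shift, at one fixed dose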
ADAM17 inh – ADAM17 inhibitors, primary screen, biochemical, QFRET; Disintegrin and metalloproteinase domain-containing protein 17 (Homo sapiens), P78536; recombinant ADAM17, EDANS/DABCYL FRET peptide cleavage; inhibition, % at 6.95 µM; 370,000 tested, 0.83% active; AID 720648, 2013;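 active = inhibition above the mean of compounds lying between control limits plus 3 SD, set per campaign, cut at about 8.5% in these data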
Target sequence (P78536 215-824 limits assumed): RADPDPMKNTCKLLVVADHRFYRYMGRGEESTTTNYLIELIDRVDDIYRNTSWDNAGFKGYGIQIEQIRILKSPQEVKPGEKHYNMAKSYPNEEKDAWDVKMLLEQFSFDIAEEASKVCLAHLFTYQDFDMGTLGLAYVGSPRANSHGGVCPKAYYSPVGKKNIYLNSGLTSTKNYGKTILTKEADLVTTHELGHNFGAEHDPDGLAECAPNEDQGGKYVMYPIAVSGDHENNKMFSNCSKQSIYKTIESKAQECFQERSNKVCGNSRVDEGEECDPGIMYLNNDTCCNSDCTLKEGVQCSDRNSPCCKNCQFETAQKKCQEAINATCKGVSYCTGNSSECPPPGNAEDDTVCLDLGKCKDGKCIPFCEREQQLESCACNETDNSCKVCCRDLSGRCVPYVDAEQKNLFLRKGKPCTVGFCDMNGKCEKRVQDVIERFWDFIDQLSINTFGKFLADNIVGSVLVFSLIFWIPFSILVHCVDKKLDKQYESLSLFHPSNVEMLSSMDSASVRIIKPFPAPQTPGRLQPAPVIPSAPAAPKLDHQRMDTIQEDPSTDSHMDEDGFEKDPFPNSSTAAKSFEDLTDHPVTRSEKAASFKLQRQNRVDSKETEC
FAS TE block – FAS thioesterase domain inhibitors, primary screen, biochemical, fluorescence intensity, uHTS. Fatty acid synthase (Homo sapiens), P49327. 360,000 tested, 0.67% active. recombinant FAS-TE, OMFH fluorogenic substrate, fluorescence endpoint. inhibition, % at 15 µM;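 active = compounds whose normalised, plate-corrected inhibition of enzyme fluorescence in the single-dose primary screen is 50% or more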
ADAM10 ctr – ADAM10 inhibitors, counter-screen for ADAM17 exosite inhibitor project, biochemical, FRET, human ADAM10. inhibition, % at 6.95 µM. shares compounds with ADAM17 inh. recombinant ADAM10, EDANS/DABCYL FRET peptide cleavage, 3 h. 2,900 tested, 47% active;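 active = mean inhibition over the triplicate runs exceeds the activity threshold set in the earlier primary screen, cut at about 20% in these data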
ADAM17 confirm – ADAM17 inhibitors, hit retest, confirmation, biochemical, QFRET peptide cleavage | shares compounds with ADAM17 inh | recombinant ADAM17, EDANS/DABCYL QFRET peptide cleavage | inhibition, % at 6.95 µM | 2,900 tested, 65% active;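 active = mean inhibition across replicates above the hit cutoff set in the primary screen, cut at about 8.5% in these data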
Hits are given with their value; – = inactive; · = no result given. The list is not random: actives were taken first. Their share in the collection is about 4.3%.

SMILES	ADAM10 inh	HGIII-sPLA2 inh	NR3A LBD binder	ADAM17 inh	FAS TE block	ADAM10 ctr	ADAM17 confirm
C=CCC[C@@H](Cc1ccc(F)cc1)C(=O)OC[C@@H](Cc1c[nH]c2ccccc12)NC(=O)[C@@H](CC=C)CC(=O)N(CCO)Cc1ccccc1	–	–	–	9.5	–	37	21
CC(C)C[C@H](NC(C)(C)C(=O)NC1CCCCC1)C(=O)NCC(c1ccccc1)c1ccccc1	–	–	·	–	·	·	·
COc1cccc(CC(=O)NCC2CCN(C(=O)C(=O)c3cccs3)CC2)c1	–	–	·	–	·	·	·
COC(=O)[C@]12C[C@H](CC(=O)N3CCN(C(=O)C4CC4)CC3)C(=O)N(CCc3ccc(OC)c(OC)c3)C1=C[C@H](C(C)C)O[C@@H]2C1CC1	–	–	·	–	·	·	·
O=C(O)COc1ccc(NC(=O)c2ccc(NC(=O)c3ccco3)cc2)cc1	–	–	–	–	–	·	·
CCc1ccc(N2CC(C(=O)Nc3ccc(C)c(S(=O)(=O)N4CCOCC4)c3)CC2=O)cc1 (configuration not stated)	–	–	–	9.8	–	–	–
Cc1cc(S(=O)(=O)NCc2ccccc2)ccc1OCC(=O)Nc1cccc([N+](=O)[O-])c1	–	–	11	8.7	–	35	22
CCC(=O)Nc1nnc(C)s1	–	–	–	12	–	–	–
CCC(C)(C)c1ccc(OCCCC[n+]2cccc(C)c2)c(C(C)(C)CC)c1	–	–	–	9.4	–	–	–
COC(=O)CNC(=O)CNC1(C(=O)NCCc2c[nH]c3ccccc23)CCCCC1	–	–	·	–	·	·	·
Cc1ccc(Sc2ccc(/C=C3/C(=O)NN(c4ccccc4)C3=O)o2)cc1	–	–	–	8.8	–	–	–
Oc1ccc(O)c(C=NNC(=S)NC2CC3CC2C2C=CCC32)c1 (configuration not stated)	–	–	·	–	–	·	·
COc1ccc(S(=O)(=O)Nc2ccc3ccccc3c2)cc1C	–	–	–	10.2	–	29.5	18.2
CC(c1ccccc1)n1cc(C(=O)N2CCCN(Cc3ccccc3)CC2)nn1 (configuration not stated)	–	–	·	–	·	·	·
O=S(=O)(Cc1ccc(Cl)cc1)C1CCCCC1O (configuration not stated)	–	–	–	11	–	–	–
COc1cc(/C=C/C(=O)OCC(=O)c2c[nH]c3ccccc23)ccc1OC(F)F	–	–	29	9.4	–	21	18
Cc1cn(CCC(=O)Nc2ccc(N3CCOCC3)cc2)c2ccccc12	–	–	–	–	–	·	·
COc1ccc(Cn2nnnc2C(c2cccs2)N2CCOCC2)cc1 (configuration not stated)	–	–	–	8.7	–	–	11
Cc1ccc(NC(=O)CSc2nnc(-c3cccnc3)n2Cc2ccco2)cc1C	–	–	·	–	·	·	·
CCOC(=O)c1c(C)[nH]c(C)c1S(=O)(=O)NCCc1sccc1C	–	–	–	9.0	–	–	–
CCOC(=O)c1c(C)[nH]c(C)c1C(=O)CSc1nc2ccccc2c(=O)n1-c1ccc(F)cc1	–	–	–	10.2	–	22.0	14.6
CCCc1ccc(Oc2c(-c3ccc(O)c(C)c3O)n[nH]c2C)cc1	–	–	–	9.0	–	–	–
O=C(Cc1ccc(Nc2nc3ccc(Br)cc3[nH]2)cc1)NCCc1cccs1	–	–	–	8.9	–	–	9.5
O=C(CC1Sc2ccccc2NC1=O)OCC(=O)N1CCc2ccccc21 (configuration not stated)	–	–	–	9.2	–	–	–
CCOC(=O)[C@]12CCCC=C1N(Cc1cccc3ccccc13)C(=O)[C@H](CC(=O)NCc1cccc3ccccc13)C2	–	–	·	10.8	–	–	–
SMILES	ADAM10 inh	HGIII-sPLA2 inh	NR3A LBD binder	ADAM17 inh	FAS TE block	ADAM10 ctr	ADAM17 confirm
C[C@H](CO)N1C[C@H](C)[C@@H](CN(C)C(=O)Nc2ccccc2)Oc2c(NC(=O)Nc3ccc4c(c3)OCO4)cccc2C1=O	–	–	–	–	–	·	·
CCOc1ccc(NC(=O)CN(C)C(=O)c2cn(-c3ccc(C)cc3)nc2-c2cccc(OC)c2)cc1OCC	–	–	–	14	–	34	18
C[C@H](NC(=O)c1[nH]cnc1C(=O)Nc1ccccc1)c1ccccc1	–	–	–	–	–	·	·
Cc1nnc(NCCc2ccccc2)[nH]c1=O	–	–	–	–	–	·	·
CC(COc1ccc(F)cc1)CN1CCC(C(O)(c2ccccc2)c2ccccc2)CC1 (configuration not stated)	–	–	·	–	·	·	·
CC[C@@H](CCCCCC#N)CCC(=O)N(c1ccccc1)c1ccccc1	–	–	·	–	·	·	·
COc1cccc(CNC(=O)[C@H]2CCCN2C(=O)[C@H]2CCCN2C(=O)OC(C)(C)C)c1	–	–	·	–	·	·	·
COc1ccc(/C=N/NC(=O)c2cccc([N+](=O)[O-])c2)cc1OS(=O)(=O)c1ccc(C)cc1	–	–	–	–	–	·	·
CCCCC(=O)Nc1nnc(C)s1	–	–	–	–	–	·	·
ON=C(c1ccccc1)c1ccc2c3c(cccc13)CC2	–	–	·	11.6	–	20.2	9.0
CC(=O)c1ccc(NC(=O)CN2C(=O)/C(=C/C=C/c3ccccc3)SC2=S)cc1	–	–	–	–	–	·	·
O=C(OCc1cnc(Cl)s1)c1cccc(Cl)c1Cl	–	–	–	9.0	–	–	11.9
Cc1ccc(/C=N/NC(=O)c2cccc(S(=O)(=O)Nc3ccccc3Cl)c2)o1	–	–	–	–	–	·	·
CCCCN(CCCC)CCNC(=O)c1cn(C)c2ccc(S(=O)(=O)N3CCCC3)cc2c1=O	–	–	–	9.4	–	–	–
